Measured values as given in PubChem BioAssay (EPA / NIEHS).
The source made the active and inactive calls. How the source made its calls: active means hit-call score of the fitted dose curve at least 0.9, where 1 is the maximum; inactive means score below 0.9.

Experiments:
[1] = target: Bile acid receptor (Homo sapiens) (UniProt Q96RI1); experiment: ATG_IR1_CIS: Attagene CIS-FACTORIAL HepG2 Assay for human Nuclear Receptor Subfamily 1 Group H Member 4 (NR1H4), IR1 submotif (AID 2282946); settings: IR1 reporter transcription, actives raise or lower the signal
Sequence of Bile acid receptor (Homo sapiens) (Q96RI1 whole entry, looked up): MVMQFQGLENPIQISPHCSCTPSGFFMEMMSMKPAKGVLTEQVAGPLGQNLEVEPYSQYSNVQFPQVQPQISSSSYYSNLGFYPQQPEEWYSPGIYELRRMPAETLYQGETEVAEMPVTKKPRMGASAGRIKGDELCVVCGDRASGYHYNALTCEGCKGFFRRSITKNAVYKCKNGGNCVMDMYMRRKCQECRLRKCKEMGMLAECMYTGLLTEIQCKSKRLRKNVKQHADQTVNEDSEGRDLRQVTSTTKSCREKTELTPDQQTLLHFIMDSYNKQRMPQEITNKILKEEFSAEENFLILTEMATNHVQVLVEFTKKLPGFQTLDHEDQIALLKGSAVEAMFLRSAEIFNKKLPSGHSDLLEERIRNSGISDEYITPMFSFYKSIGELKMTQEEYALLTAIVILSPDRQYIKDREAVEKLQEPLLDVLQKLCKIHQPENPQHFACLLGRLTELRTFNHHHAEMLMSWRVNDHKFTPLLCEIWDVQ
In short: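 Transient MRTU transfection, HepG2; 24 h dosing; RNA → RT-PCR → 6-FAM primer extension → HpaI digest → capillary electrophoresis fluorescence. Gain/loss of signal fitted relative to DMSO.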

[2] = ATG_ISRE_CIS: Attagene CIS-FACTORIAL HepG2 Assay for human Interferon Regulatory Factor 1 (IRF1) binding to an Interferon-Stimulated Response Element (ISRE) (AID 2282948); settings: HepG2 ISRE cis-reporter (Attagene), mRNA transcription readout; actives raise or lower the signal
In short: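 Transiently transfected HepG2 cells carrying cis-element reporter units, dosed 24 hours. Reporter mRNA quantified by RT-PCR, fluorescent primer extension, HpaI digestion and capillary electrophoresis. Bidirectional fitting relative to DMSO.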

[3] = ATG_M_32_CIS: Attagene CIS-FACTORIAL HepG2 Assay for M32 Transcription Factor (Internal Marker) (AID 2282949); settings: HepG2 Attagene cis-factorial M32 reporter, mRNA; actives raise or lower the signal;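 further: background control marker of the multiplexed CIS panel rather than a real target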
In short: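 Following 24 h chemical exposure of HepG2 cells transiently expressing cis-promoter reporter constructs, reporter transcript levels were determined by RT-PCR with fluorescent labelling and capillary electrophoresis, then fitted bidirectionally against DMSO.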

[4] = ATG_M_06_CIS: Attagene CIS-FACTORIAL HepG2 Assay for M06 Transcription Factor (Internal Marker) (AID 2282950); settings: HepG2 Attagene CIS-FACTORIAL M06 internal marker reporter; actives raise or lower the signal
In short: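 Terse: HepG2, transient MRTU transfection (FuGene 6), 24 h dosing; total RNA, oligo(dT) RT, PCR, FAM label, HpaI cut, capillary electrophoresis; bidirectional fit vs DMSO baseline; background-control endpoint.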

[5] = target: Hypoxia-inducible factor 1-alpha (Homo sapiens) (UniProt Q16665); experiment: ATG_HIF1a_CIS: Attagene CIS-FACTORIAL HepG2 Assay for human Hypoxia Inducible Factor 1 (HIF1A) (AID 2282951); settings: HepG2 Attagene cis-factorial HIF1a reporter transcription; actives raise or lower the signal
Sequence of Hypoxia-inducible factor 1-alpha (Homo sapiens) (Q16665 whole entry, looked up, the tested form may be a part): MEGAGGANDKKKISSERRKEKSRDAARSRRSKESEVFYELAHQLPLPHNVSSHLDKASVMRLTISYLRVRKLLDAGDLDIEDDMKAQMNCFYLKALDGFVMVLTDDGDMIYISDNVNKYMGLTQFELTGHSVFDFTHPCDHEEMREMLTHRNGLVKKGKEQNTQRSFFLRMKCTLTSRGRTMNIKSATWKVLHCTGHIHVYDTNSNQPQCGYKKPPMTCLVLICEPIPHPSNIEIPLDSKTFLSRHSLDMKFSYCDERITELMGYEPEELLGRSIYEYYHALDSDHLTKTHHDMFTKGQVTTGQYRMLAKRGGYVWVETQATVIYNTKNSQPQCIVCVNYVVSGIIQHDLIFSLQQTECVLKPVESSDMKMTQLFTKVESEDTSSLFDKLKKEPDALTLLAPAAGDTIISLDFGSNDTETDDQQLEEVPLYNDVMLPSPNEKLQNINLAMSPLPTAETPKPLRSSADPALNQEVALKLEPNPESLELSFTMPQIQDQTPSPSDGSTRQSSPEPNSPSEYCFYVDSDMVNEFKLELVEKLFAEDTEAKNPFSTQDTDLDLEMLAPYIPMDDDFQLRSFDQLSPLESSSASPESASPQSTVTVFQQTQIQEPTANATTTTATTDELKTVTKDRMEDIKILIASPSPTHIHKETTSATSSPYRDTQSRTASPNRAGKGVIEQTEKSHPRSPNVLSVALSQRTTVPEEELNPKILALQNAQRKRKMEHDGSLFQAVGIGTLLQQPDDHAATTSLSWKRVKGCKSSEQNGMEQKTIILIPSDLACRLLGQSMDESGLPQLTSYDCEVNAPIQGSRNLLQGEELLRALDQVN
In short: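 Transient MRTU transfection of human HepG2 liver cells, 24 h compound treatment, then total RNA isolation, oligo(dT) reverse transcription, PCR amplification, fluorescent labelling and capillary electrophoresis of reporter fragments. Gain or loss relative to DMSO.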

[6] = target: Hepatocyte nuclear factor 6 (Homo sapiens) (UniProt Q9UBC0); experiment: ATG_HNF6_CIS: Attagene CIS-FACTORIAL HepG2 Assay for human Hepatocyte Nuclear Factor 6 (HNF6) (AID 2282952); settings: HepG2 Attagene cis-factorial HNF6 reporter transcription; actives raise or lower the signal
Sequence of Hepatocyte nuclear factor 6 (Homo sapiens) (Q9UBC0 whole entry, looked up): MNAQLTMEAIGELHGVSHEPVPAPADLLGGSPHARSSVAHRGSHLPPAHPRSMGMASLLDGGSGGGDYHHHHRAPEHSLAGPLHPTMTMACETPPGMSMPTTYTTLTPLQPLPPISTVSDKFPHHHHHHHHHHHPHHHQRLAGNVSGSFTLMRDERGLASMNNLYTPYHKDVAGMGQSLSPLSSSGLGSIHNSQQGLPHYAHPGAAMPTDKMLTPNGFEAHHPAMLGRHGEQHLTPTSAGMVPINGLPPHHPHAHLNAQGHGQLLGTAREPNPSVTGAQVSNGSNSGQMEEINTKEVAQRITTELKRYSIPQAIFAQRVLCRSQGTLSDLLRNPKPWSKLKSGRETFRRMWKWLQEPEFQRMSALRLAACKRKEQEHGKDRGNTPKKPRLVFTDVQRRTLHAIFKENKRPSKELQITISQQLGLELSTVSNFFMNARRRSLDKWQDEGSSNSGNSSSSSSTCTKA
In short: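 Cells are HepG2 carrying transiently transfected cis-promoter reporter units. Treatment lasts 24 h, after which reporter transcripts are reverse-transcribed, amplified, FAM-labelled and sized by capillary electrophoresis. DMSO serves as baseline.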

[7] = ATG_MRE_CIS: Attagene CIS-FACTORIAL HepG2 Assay for human Metal Responsive Element (MRE) (AID 2282954); settings: HepG2 MRE cis-reporter transcription, Attagene multiplex; actives raise or lower the signal
In short: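 HepG2 cells transiently transfected with multiple cis-element reporter units measure endogenous MTF1-driven transcription. After 24 h compound exposure, reporter mRNA is quantified by RT-PCR with 6-FAM labelling, HpaI digestion and capillary electrophoresis; bidirectional fits versus DMSO.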

[8] = target: Paired box protein Pax-6 (Homo sapiens) (UniProt P26367); experiment: ATG_Pax6_CIS: Attagene CIS-FACTORIAL HepG2 Assay for human Paired Box 6 (PAX6) (AID 2282956); settings: HepG2 CIS-FACTORIAL PAX6 reporter transcription, RNA readout; actives raise or lower the signal
Sequence of Paired box protein Pax-6 (Homo sapiens) (P26367 whole entry, looked up): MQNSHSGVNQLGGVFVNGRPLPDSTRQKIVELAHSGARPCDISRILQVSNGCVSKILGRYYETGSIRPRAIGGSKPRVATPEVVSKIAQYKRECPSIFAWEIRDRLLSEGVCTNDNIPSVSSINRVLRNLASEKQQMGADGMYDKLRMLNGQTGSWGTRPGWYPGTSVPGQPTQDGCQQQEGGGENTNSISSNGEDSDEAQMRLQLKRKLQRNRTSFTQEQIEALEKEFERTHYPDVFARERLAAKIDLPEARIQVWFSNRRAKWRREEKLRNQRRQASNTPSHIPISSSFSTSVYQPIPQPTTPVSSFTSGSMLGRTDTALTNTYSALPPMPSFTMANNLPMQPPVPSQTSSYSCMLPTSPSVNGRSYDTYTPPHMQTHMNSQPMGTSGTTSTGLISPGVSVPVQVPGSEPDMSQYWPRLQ
In short: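 HepG2 cells transiently transfected with cis-promoter-driven multiplexed reporter units sensing endogenous transcription factor activity; 24 h chemical exposure. Reporter mRNA quantified by RT-PCR, 6-FAM labelling, HpaI digestion and capillary electrophoresis; bidirectional fit versus DMSO baseline.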

[9] = ATG_PXRE_CIS: Attagene CIS-FACTORIAL HepG2 Assay for human Pregnane X Receptor Element (PXRE) (AID 2282957); settings: HepG2 Attagene CIS-FACTORIAL PXRE reporter, mRNA; actives raise or lower the signal
In short: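 Multiplexed cis-reporter assay in transiently transfected human HepG2 cells; 24 h chemical exposure. Reporter transcripts quantified by RT-PCR with fluorescent labeling and capillary electrophoresis.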

[10] = ATG_PPRE_CIS: Attagene CIS-FACTORIAL HepG2 Assay for human Peroxisome Proliferator-activated Response Element (PPRE) (AID 2282958); settings: HepG2 PPRE cis-element reporter, Attagene transcription factor profiling; actives raise or lower the signal
In short: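 HepG2, transient MRTU transfection (cis promoter elements, endogenous TFs). 24 h dosing. RNA → oligo(dT) RT → PCR → 6-FAM primer extension → HpaI digest → CE. Bidirectional fit vs DMSO.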

[11] = ATG_RORE_CIS: Attagene CIS-FACTORIAL HepG2 Assay for human RAR-related Orphan Receptor Element (RORE) (AID 2282959); settings: HepG2 Attagene cis-factorial RORE reporter, mRNA; actives raise or lower the signal
In short: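 Transient MRTU transfection of human HepG2 liver cells (FuGene 6); 24 h compound exposure; TriZol RNA, oligo(dT) RT, PCR, FAM labeling, HpaI cut, CE fragment analysis. DMSO = negative control/baseline.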

[12] = ATG_Sox_CIS: Attagene CIS-FACTORIAL HepG2 Assay for human SRY-box transcription factor (SOX) (AID 2282960); settings: HepG2 Attagene cis-factorial SOX reporter, mRNA; actives raise or lower the signal
In short: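 Endogenous factor activity in human liver HepG2 cells carrying transfected cis-regulated reporter units. RNA taken 24 h post-dose, reverse-transcribed, PCR-amplified and sized by capillary electrophoresis. Gain or loss of signal fitted relative to DMSO.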

[13] = target: Transcription factor Sp1 (Homo sapiens) (UniProt P08047); experiment: ATG_Sp1_CIS: Attagene CIS-FACTORIAL HepG2 Assay for human Specificity Protein 1 (Sp1) (AID 2282961); settings: HepG2 Sp1 cis-reporter transcription, actives raise or lower the signal
Sequence of Transcription factor Sp1 (Homo sapiens) (P08047 whole entry, looked up): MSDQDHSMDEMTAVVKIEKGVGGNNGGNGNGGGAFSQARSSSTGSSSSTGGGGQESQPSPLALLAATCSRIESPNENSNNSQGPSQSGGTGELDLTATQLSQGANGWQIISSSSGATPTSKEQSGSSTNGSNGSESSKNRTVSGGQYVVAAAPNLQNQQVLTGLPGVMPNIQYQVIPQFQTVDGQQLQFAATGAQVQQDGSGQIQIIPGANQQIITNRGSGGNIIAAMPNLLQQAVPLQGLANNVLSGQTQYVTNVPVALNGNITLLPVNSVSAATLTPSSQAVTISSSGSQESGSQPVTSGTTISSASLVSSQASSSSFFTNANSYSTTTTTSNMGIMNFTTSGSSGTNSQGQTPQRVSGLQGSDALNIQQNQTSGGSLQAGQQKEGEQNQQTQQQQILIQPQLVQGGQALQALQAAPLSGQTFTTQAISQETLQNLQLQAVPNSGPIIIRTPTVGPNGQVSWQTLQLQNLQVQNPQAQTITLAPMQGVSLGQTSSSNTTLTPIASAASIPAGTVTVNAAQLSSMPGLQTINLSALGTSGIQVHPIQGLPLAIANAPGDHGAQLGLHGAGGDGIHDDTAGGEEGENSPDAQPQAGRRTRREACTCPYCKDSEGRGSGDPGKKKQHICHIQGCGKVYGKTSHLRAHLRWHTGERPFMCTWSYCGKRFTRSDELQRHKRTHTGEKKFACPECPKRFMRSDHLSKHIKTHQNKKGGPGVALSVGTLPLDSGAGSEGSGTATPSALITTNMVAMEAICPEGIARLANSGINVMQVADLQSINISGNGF
In short: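 Transient MRTU-transfected HepG2, 24 h compound exposure. Total RNA → oligo(dT) RT → PCR of reporter → 6-FAM primer extension → HpaI digest → CE. Endpoint fitted both directions vs DMSO.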

[14] = ATG_SREBP_CIS: Attagene CIS-FACTORIAL HepG2 Assay for human Sterol Regulatory Element Binding (SREBP) (AID 2282962); settings: HepG2 Attagene cis-factorial SREBP reporter, mRNA; actives raise or lower the signal
In short: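 HepG2 cells transiently transfected with multiplexed cis-promoter reporter units sensing endogenous transcription factors; reporter mRNA measured 24 h after dosing by RT-PCR, 6-FAM labeling, HpaI digestion and capillary electrophoresis. Bidirectional fit versus DMSO.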

[15] = target: Signal transducer and activator of transcription 3 (Homo sapiens) (UniProt P40763); experiment: ATG_STAT3_CIS: Attagene CIS-FACTORIAL HepG2 Assay for human Signal Transducer and Activator of Transcription 3 (STAT3) (AID 2282963); settings: HepG2, Attagene cis-factorial STAT3 reporter transcription; actives raise or lower the signal
Sequence of Signal transducer and activator of transcription 3 (Homo sapiens) (P40763 whole entry, looked up): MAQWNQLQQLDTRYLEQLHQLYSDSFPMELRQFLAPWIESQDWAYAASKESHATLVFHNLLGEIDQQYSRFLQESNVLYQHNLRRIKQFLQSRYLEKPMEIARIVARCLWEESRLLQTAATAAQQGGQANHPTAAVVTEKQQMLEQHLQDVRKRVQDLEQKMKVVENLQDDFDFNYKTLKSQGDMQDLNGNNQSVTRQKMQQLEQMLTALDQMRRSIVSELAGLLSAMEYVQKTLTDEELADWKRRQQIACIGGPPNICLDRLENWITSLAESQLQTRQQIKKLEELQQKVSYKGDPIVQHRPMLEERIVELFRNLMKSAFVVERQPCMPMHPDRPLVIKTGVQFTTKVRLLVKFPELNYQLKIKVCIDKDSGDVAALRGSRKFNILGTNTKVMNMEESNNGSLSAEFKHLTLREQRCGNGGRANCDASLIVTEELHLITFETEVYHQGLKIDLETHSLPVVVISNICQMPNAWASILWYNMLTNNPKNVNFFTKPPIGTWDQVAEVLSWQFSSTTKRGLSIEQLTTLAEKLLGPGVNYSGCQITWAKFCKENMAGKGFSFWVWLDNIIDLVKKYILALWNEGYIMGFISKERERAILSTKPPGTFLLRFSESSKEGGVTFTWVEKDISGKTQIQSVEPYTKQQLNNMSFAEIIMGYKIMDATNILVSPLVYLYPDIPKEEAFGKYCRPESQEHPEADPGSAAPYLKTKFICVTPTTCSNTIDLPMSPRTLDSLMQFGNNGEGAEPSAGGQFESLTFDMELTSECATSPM
In short: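 HepG2 cells transiently transfected with cis-element-driven multiple reporter transcription units; after 24 h chemical exposure, reporter mRNA measured by RT-PCR, 6-FAM primer-extension labelling, HpaI digestion and capillary electrophoresis. Bidirectional fitting versus DMSO baseline.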

[16] = ATG_TA_CIS: Attagene CIS-FACTORIAL HepG2 Assay for human TA Basal Promoter (AID 2282964); settings: HepG2 Attagene CIS-factorial TA basal promoter reporter; actives raise or lower the signal
In short: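 Transfected HepG2, 24 h compound exposure; RNA → RT-PCR → FAM primer extension → HpaI cut → CE fluorescence. Gain/loss-of-signal fitted against DMSO negative control. Background-control readout.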

[17] = ATG_TCF_b_cat_CIS: Attagene CIS-FACTORIAL HepG2 Assay for human T-Cell-Factor with beta-catenin (TCF/b-cat) (AID 2282965); settings: HepG2 TCF/beta-catenin cis-reporter transcription, actives raise or lower the signal
In short: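 In this cis-format system, transfected HepG2 cells report endogenous transcription factor activity. Readout after 24 h exposure is reporter transcript abundance from RT-PCR and capillary electrophoresis, analysed for gain or loss of signal versus DMSO.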

[18] = target: Heat shock factor protein 1 (Homo sapiens) (UniProt Q00613); experiment: ATG_HSE_CIS: Attagene CIS-FACTORIAL HepG2 Assay for human Heat Shock Transcription Factor 1 (HSE) (AID 2282953); settings: HepG2 HSE cis-reporter, Attagene RNA transcription; actives raise or lower the signal
Sequence of Heat shock factor protein 1 (Homo sapiens) (Q00613 whole entry, looked up, the tested form may be a part): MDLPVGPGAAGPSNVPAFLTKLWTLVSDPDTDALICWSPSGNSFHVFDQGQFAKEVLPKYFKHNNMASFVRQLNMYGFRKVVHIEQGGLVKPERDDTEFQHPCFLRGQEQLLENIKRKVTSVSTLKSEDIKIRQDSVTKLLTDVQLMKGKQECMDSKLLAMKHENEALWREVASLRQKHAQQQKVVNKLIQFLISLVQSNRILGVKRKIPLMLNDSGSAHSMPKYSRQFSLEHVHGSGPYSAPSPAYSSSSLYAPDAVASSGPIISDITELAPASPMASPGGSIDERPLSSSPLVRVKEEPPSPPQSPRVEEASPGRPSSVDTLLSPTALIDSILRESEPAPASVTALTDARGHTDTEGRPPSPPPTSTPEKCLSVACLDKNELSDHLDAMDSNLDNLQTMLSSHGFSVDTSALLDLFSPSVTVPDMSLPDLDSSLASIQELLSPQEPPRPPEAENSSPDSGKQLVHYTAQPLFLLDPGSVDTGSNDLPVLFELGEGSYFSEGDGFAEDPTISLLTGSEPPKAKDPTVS
In short: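 Read-out: fluorescence of reporter-specific RT-PCR fragments separated by capillary electrophoresis. HepG2 carrying transfected cis-element reporter units; 24 h dosing; activity fitted in both directions relative to DMSO baseline.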

[19] = ATG_PBREM_CIS: Attagene CIS-FACTORIAL HepG2 Assay for human Phenobarbital-responsive Enhancer Module (PBREM) (AID 2282955); settings: HepG2 PBREM cis-reporter, Attagene multiplexed transcription; actives raise or lower the signal
In short: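 Endogenous transcription factors in human liver HepG2 cells drive a PBREM cis-element reporter, whose transcript level after 24 h treatment is quantified by RT-PCR with capillary electrophoresis; activity fitted in both directions against DMSO.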

Measured: outcome

COc1ccc(CCC(C)=O)cc1
inactive: [1] | [2] | [3] | [4] | [5] | [6] | [7] | [8] | [9] | [10] | [11] | [12] | [13] | [14] | [15] | [16] | [17]

CCNCCO
inactive: [1] | [2] | [3] | [4] | [5] | [6] | [18] | [7] | [9] | [10] | [11] | [12] | [13] | [14] | [15] | [16] | [17]

C=C(C)C(=O)OCCOC1CC2CC1C1C=CCC21 (stereo unspecified)
inactive: [1] | [2] | [4] | [5] | [6] | [18] | [7] | [8] | [9] | [10] | [11] | [12] | [13] | [14] | [15] | [16]

CCC(C)S (stereo unspecified)
inactive: [1] | [2] | [3] | [4] | [5] | [6] | [18] | [7] | [8] | [9] | [10] | [11] | [12] | [13] | [14] | [15] | [16] | [17]

CCOC(=O)CN
inactive: [1] | [2] | [3] | [4] | [5] | [6] | [18] | [7] | [19] | [9] | [10] | [11] | [12] | [13] | [14] | [15] | [16] | [17]
